Consider 16 compounds from PubChem BioAssay.

Activity calls are given as the source filed them. Unless noted, how the calls were made is not given here.

Test [1] deals with XIP peptide (Xip251-270) binding. Description: small-molecule binders of XIP peptide, primary screen, biochemical, small-molecule microarray, fluorescence 635/667 nm, 0.1 µg/mL protein (AID 1182). The settings on record: fluorescent protein binding, 635 nm, higher = more signal, called active from +8 up or from −8 down.
For test [2], the system named is XIP peptide (Xip251-270). Kind of test: small-molecule binders of XIP peptide, primary screen, biochemical, small-molecule microarray, fluorescence 635/667 nm, 0.5 µg/mL protein (AID 1183). The settings on record: small-molecule microarray binding, fluorescence 635 nm; higher = more signal.
Test [3] can be described thus: Plasmodium falciparum growth inhibition, primary screen, strain 3D7, DAPI fluorescence, 100 nL (AID 1184).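 Further: parasites grown inside human red blood cells in medium with human serum.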 Particulars: P. falciparum 3D7 growth, 3 d, higher = more signal.
Test [4] deals with Homeobox protein Hox-A13 (Mus musculus) (UniProt Q62424). Description: inhibitors of HoxA13-DNA binding, primary screen, biochemical, fluorescence polarization, labeled oligonucleotide (AID 1185). The settings on record: 15 min, higher = more signal, called active from +8 up or from −8 down.
Sequence of Homeobox protein Hox-A13 (Mus musculus) (Q62424 whole entry, looked up): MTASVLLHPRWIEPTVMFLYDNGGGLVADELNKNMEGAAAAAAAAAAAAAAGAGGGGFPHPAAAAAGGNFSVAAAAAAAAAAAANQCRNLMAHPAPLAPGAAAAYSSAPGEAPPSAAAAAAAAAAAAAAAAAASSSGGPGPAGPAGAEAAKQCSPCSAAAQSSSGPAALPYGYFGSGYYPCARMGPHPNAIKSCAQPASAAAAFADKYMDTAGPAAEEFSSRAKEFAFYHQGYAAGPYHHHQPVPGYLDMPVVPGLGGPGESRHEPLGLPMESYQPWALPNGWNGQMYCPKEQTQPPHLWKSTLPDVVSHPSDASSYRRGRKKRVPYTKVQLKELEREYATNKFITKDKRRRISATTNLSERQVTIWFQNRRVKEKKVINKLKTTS
The nature of test [5]: inhibitors of hydroxyurea-induced Chk1 phosphorylation, primary screen, imaging, HeLa, phospho-Chk1 antibody, percent positive cells (AID 1186). The settings on record: hydroxyurea-induced phospho-Chk1 immunofluorescence imaging, higher = more signal.
The nature of test [6]: inhibitors of hydroxyurea-induced Chk1 phosphorylation, primary screen, imaging, HeLa, phospho-Chk1 nuclear intensity (AID 1187). Particulars: hydroxyurea-induced phospho-Chk1 immunofluorescence imaging, higher = more signal.

On to `[N-]=[N+]=NCc1ccccc1C[C@]1(C(=O)NCC(O)CO)N=C(c2ccc(OCCCO)cc2)O[C@H]1c1ccccc1` (stereo partly specified), for which the composite z-score in test [1] was 0.417 (inactive); in test [2], -0.148. Besides, the z-score in test [3] is -0.836; in test [4] it was -6.51 (inactive); in test [5], 0.112 (inactive); in test [6] it was 0.377 (inactive).
With `CC(C)C[C@@H]1NC(=O)[C@H]2C[C@@H](C(=O)NCCCCCCN)[C@@H](c3ccc(O)cc3)N2C1=O`, the results for the composite z-score in test [1] and in test [2] were 1.43 (inactive) and 0.776, respectively. Also, the z-score is -0.108 in test [3], -2.64 (inactive) in test [4], 0.273 (inactive) in test [5] and -0.265 (inactive) in test [6].
Turning to `C=C(C)C1C(=C)CN([C@H](CO)c2ccccc2)C1=O` (stereo partly specified), the composite z-score is -0.389 (inactive) in test [1] and -0.149 in test [2]. In addition, the z-score in test [3] is -0.977; in test [4], -2.61 (inactive); in test [5] it was -0.347 (inactive); in test [6] it was -0.339 (inactive).
As for `O=C1OCC=C[C@H]2OC34C=CCN(c5ccc6ccccc6c5)C(=O)[C@H]3N(CCCCCCO)C(=O)[C@@H]4[C@@H]12` (stereo partly specified), the composite z-score was 0.458 (inactive) in test [1] and 0.2 in test [2]. The z-score in test [3] is -0.341; in test [4] it was -5.38 (inactive); in test [5], -0.261 (inactive); in test [6], -0.572 (inactive).
Regarding `CN(C)C(=O)[C@@]1(Cc2ccccc2CN=[N+]=[N-])N=C(c2ccc(OCCCO)cc2)O[C@H]1c1ccccc1`, the composite z-score in test [1] is 1.79 (inactive); in test [2], 0.817. For the same compound, the z-score in test [3] was -2.27; in test [4] it was -5.09 (inactive); in test [5], -0.631 (inactive); in test [6], -0.679 (inactive).
For `CCCC[C@@H]1C[C@H]1[C@@H](NC(=O)c1ccco1)c1ccc(C(=O)OC)cc1`, the composite z-score in test [1] is -0.687 (inactive); in test [2], -0.16. For the same compound, the z-score in test [3] is -0.941; in test [4] it was 0.198 (inactive); in test [5], 0.29 (inactive); in test [6], 0.0944 (inactive).
Regarding `COC(=O)[C@@]1(Cc2ccc(F)cc2)[C@H]2c3cc(C(=O)N(C)C)n(CC4CC4)c3C[C@H]2CN1C(=O)c1ccccc1`, the composite z-score in test [1] is 0.308 (inactive); in test [2] it was 0.524. Moreover, the z-score in test [3] was -1.33; in test [4], -2.84 (inactive); in test [5], -1.45 (inactive); in test [6], -1.76 (inactive).
As to `Cc1ccc(C(C)CC(O)C2C=CC3C(=O)N(C)C(=O)C3N2NC(=O)OC(C)(C)C)o1` (stereo unspecified), the composite z-score was 3.24 (inactive) in test [1] and 0.709 in test [2]. Further, the z-score in test [3] was 0.556; in test [4], -3.33 (inactive); in test [5], -0.158 (inactive); in test [6], -0.168 (inactive).
Consider `COc1ccc(C(O)C2C=CC3C(=O)NC(=O)C3N2Nc2ccccn2)cc1` (stereo unspecified), for which the composite z-score is -1.2 (inactive) in test [1] and 0.658 in test [2]. For the same compound, the z-score was 0.557 in test [3], -1.88 (inactive) in test [4], 0.723 (inactive) in test [5] and 0.51 (inactive) in test [6].
For the compound `O=C1NC(=O)C2C1C=CC(C(O)Cc1ccccc1)N2Nc1ccc(Cl)cc1Cl` (stereo unspecified), the composite z-score in test [1] was 0.0966 (inactive); in test [2] it was -0.474. Besides, the z-score is 0.17 in test [3], -5.64 (inactive) in test [4], 0.985 (inactive) in test [5] and 1.09 (inactive) in test [6].
In the case of `CO[C@H]1O[C@H](CO)[C@@H](OC(=O)Nc2ccc(Br)cc2)[C@H](OC(=O)c2cc3ccccc3[nH]2)[C@H]1OC(=O)c1cc2ccccc2[nH]1`, the composite z-score is 1.36 (inactive) in test [1] and 0.716 in test [2]. The z-score is -1.64 in test [3], -2.09 (inactive) in test [4], -0.547 (inactive) in test [5] and -0.872 (inactive) in test [6].
As for `CCCC[C@H]1OB(O)C[C@H]2C1=C(COc1ccccc1)C[C@H]1C(=O)N(C)C(=O)[C@H]12`, the composite z-score is -0.146 (inactive) in test [1] and -0.544 in test [2]. The z-score was 1.68 in test [3], -4.62 (inactive) in test [4], -0.267 (inactive) in test [5] and 0.201 (inactive) in test [6].
As for `O=C(NCc1ccc(F)cc1)[C@H]1C[C@H]2C(=O)N[C@@H](Cc3ccccc3)C(=O)N2[C@H]1c1ccc(O)cc1`, the composite z-score in test [1] was 0.114 (inactive); in test [2], 0.832. Also, the z-score in test [3] is -0.237; in test [4], -1.6 (inactive); in test [5] it was -0.762 (inactive); in test [6], -0.352 (inactive).
For `CC(C)c1ccc(NN2C(C(O)C(c3ccccc3)c3ccccc3)C=CC3C(=O)N(c4ccccc4)C(=O)C32)cc1` (stereo unspecified), the results for the composite z-score in test [1] and in test [2] were 0.234 (inactive) and 0.739, respectively. Also, the z-score in test [3] is -0.536; in test [4], -2.67 (inactive); in test [5], 0.286 (inactive); in test [6], 0.207 (inactive).
Turning to `NCCCCCNC(=O)[C@@H]1C[C@@H]2C(=O)NCC(=O)N2[C@@H]1c1ccc(O)cc1`, the composite z-score in test [1] was 0.715 (inactive); in test [2], 0.416. Moreover, the z-score was 0.112 in test [3], -1.06 (inactive) in test [4], -0.44 (inactive) in test [5] and -0.316 (inactive) in test [6].
Regarding `CC(C)[C@@H](CO)NC(=O)[C@H]1[C@@H](c2ccccc2)N(c2ccccc2)O[C@@H]1C`, the composite z-score in test [1] is -0.795 (inactive); in test [2], -0.248. Besides, the z-score is 0.484 in test [3], -1.23 (inactive) in test [4], -0.0482 (inactive) in test [5] and 0.564 (inactive) in test [6].
